78 molecules from PubChem BioAssay can be followed below.

The structures appear in SMILES notation. A number with no mark means an inactive call. The rule behind the calls is not given here.

Assay [1] deals with Aerobactin synthetase IucA (Klebsiella pneumoniae hvKP1). In words: IucA enzyme inhibition, primary screen, biochemical, Spectrum library (AID 1346200).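 Note: 100% = wells without compound and 0% = wells lacking enzyme.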 The note with it: malachite green pyrophosphate, A620, at 8 µM, stronger effect = lower value.
The subject of assay [2] is Aerobactin synthetase IucA (Klebsiella pneumoniae, hypervirulent). In words: biochemical IucA inhibition screen of LOPAC library by absorbance (AID 1346212).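 Note: 100% = no compound wells and 0% = no enzyme wells.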 The note with it: IucA enzyme assay, absorbance (OD) readout; stronger effect = lower value;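 tested at 8 µM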.

Regarding `COc1cc(NS(=O)(=O)c2ccc(N)cc2)nc(OC)n1`, the activity remaining in assay [1] is 90.2%. For `COc1ccc(C2C(=O)c3ccccc3C2=O)cc1`, the activity remaining in assay [1] was 119%.

`COc1ccc(-c2coc3cc(O)ccc3c2=O)c(OC)c1`: the activity remaining in assay [1] was 111%.

As for `C=C1CC[C@H](O)C/C1=C/C=C1\CCC[C@]2(C)C([C@H](C)/C=C/[C@H](C)C(C)C)CC[C@@H]12` (some centres not stated), the activity remaining in assay [1] was 107%.

Regarding `CC(=O)Oc1ccc2c(c1OC(C)=O)OCC1(O)Cc3c(cc(OC(C)=O)c(OC(C)=O)c3OC(C)=O)C21` (configuration not stated), in assay [1], the activity remaining is 111%. On to `C[N+](C)(C)CCOP(=O)([O-])OP(=O)(O)OC[C@H]1OC(n2ccc(N)nc2=O)[C@H](O)[C@@H]1O` (some centres not stated), for which the activity remaining in assay [1] is 118%. `Nc1ncnc2c1ncn2C1C[C@H](O)[C@@H](CO)O1` (some centres not stated): in assay [1], the activity remaining is 125%.

Take `COc1ccc2c(c1)OC[C@@H](Cc1ccc(OC)c(OC)c1)[C@H]2O`: in assay [1], the activity remaining is 109%. For `CCC(=O)NCC[C@@H]1CCc2ccc3c(c21)CCO3`, in assay [1], the activity remaining is 120%. As for `NC(Cc1c[nH]c2ccccc12)C(=O)O` (configuration not stated), in assay [1], the activity remaining was 107%. Same read-out and setting: for `C[n+]1c2cc(N)ccc2cc2ccc(N)cc21` the value was 111%; for `CC(=O)Oc1ccc2c(c1)CCC1C2CC[C@@]2(C)C1C[C@@H](OC(C)=O)[C@@H]2OC(C)=O` (some centres not stated), 97.3%.

`Cc1cccc(N(C)C(=S)Oc2ccc3ccccc3c2)c1`: the activity remaining in assay [1] was 116%. On to `C[N+]1(C)C2CC[C@H]1CC(OC(=O)C(O)c1ccccc1)C2` (some centres not stated), for which the activity remaining in assay [1] is 95%. Turning to `C[C@H]1COC2=C1C(=O)C(=O)c1c2ccc2c1CCCC2(C)C`, the activity remaining in assay [1] is 106%. As to `N=c1ccn2c(n1)O[C@@H]1C2O[C@H](CO)[C@H]1O` (some centres not stated), in assay [1], the activity remaining was 105%. As to `CC(=O)NO`, in assay [1], the activity remaining was 103%. The same measure, in the same setting: for `O=C(NCO)c1cccnc1` the value was 113%. In the case of `CCC(C(N)=O)c1ccccc1` (configuration not stated), in assay [1], the activity remaining is 119%. In the case of `CCC(C)C(=O)O[C@H]1C[C@H](O)C=C2C=C[C@H](C)[C@H](CC[C@@H](O)C[C@@H](O)CC(=O)O)C21` (some centres not stated), the activity remaining in assay [1] is 113%. Take `CCCCC(=O)N(Cc1ccc(-c2ccccc2-c2nn[nH]n2)cc1)[C@H](C(=O)O)C(C)C`: the activity remaining in assay [1] is 121%. `COc1cc(C(C)=O)cc(OC)c1O`: the activity remaining in assay [1] was 94.5%. The same measure, in the same setting: for `CCC(=O)c1c(O)cc(O)cc1O` the value was 116%; for `CC(C)Cc1ccc(C(C)C(=O)O)cc1` (configuration not stated), 90.9%; for `CC(C)CCCC(C)[C@H]1CCC2C3CC=C4C[C@@H](O)CC[C@]4(C)C3CC[C@@]21C` (some centres not stated), 117%. In the case of `COc1cc2cc3c4cc(OC)c(OC)cc4cc[n+]3c(C)c2cc1OC`, the activity remaining in assay [1] is 95.4%. Still for that read-out and setting: for `COc1cc(O)c2c(=O)c(O)c(-c3ccc(O)c(O)c3)oc2c1` the value was 103%; for `COc1ccc(OC)c(C(O)CNC(=O)CN)c1` (configuration not stated), 99.4%; for `C#CCCCCCCCCCCCC(O)CC(O)COC(C)=O` (configuration not stated), 109%. Still for that read-out and setting: for `CC[C@@]1(O)C(=O)OCc2c1cc1n(c2=O)Cc2cc3c(CN(C)C)c(O)ccc3nc2-1` the value was 121%; for `C[C@H]1CC[C@@H](C(C)(C)O)CC2=C1CC[C@@H]2C`, 102%; for `CC(=O)O[C@H]1CC[C@@]2(C)C(=CCC3C2CC[C@@]2(C)C3CC[C@@H]2C(C)CCCC(C)C)C1` (some centres not stated), 124%. Turning to `CC(=O)NCCCS(=O)(=O)O`, in assay [1], the activity remaining is 103%. As to `COCCCOc1cc(C[C@@H](C[C@H](N)[C@@H](O)C[C@H](C(=O)NCC(C)(C)C(N)=O)C(C)C)C(C)C)ccc1OC`, the activity remaining in assay [1] was 107%. As to `C=CCS(=O)C[C@H](N)C(=O)O` (some centres not stated), the activity remaining in assay [1] is 125%. Consider `NC(=O)N1c2ccccc2CC(=O)c2ccccc21`, for which the activity remaining in assay [1] was 123%. As for `CC(=O)O[C@H]1C[C@@]2(C)[C@@H](C[C@@H](O)C3[C@]2(C)CC[C@H]2[C@H](C)[C@H](O)CC[C@]32C)/C1=C(/CCC=C(C)C)C(=O)O` (some centres not stated), in assay [1], the activity remaining is 110%. With `O=C(O)c1cc(O)c2c(c1)[C@@H]([C@H]1c3cc(C(=O)O)cc(O)c3C(=O)c3c(O[C@H]4O[C@H](CO)[C@@H](O)[C@H](O)[C@H]4O)cccc31)c1cccc(O[C@H]3O[C@H](CO)[C@@H](O)[C@H](O)[C@H]3O)c1C2=O`, in assay [1], the activity remaining is 98.9%. Same read-out and setting: for `CC(C)c1cccc(O)c(=O)c1` the value was 123%; for `O=C(/C=C/c1ccc(O)cc1)c1ccccc1O`, 109%; for `CC1(C)C2C[C@@H](O)[C@]3(C)C(CC[C@@]4(C)[C@H](c5ccoc5)OC(=O)C5OC543)[C@@]2(C)C(=O)C[C@H]1O` (some centres not stated), 108%.

Take `C[C@@H]1CC2C3CCC4=CC(=O)C=C[C@]4(C)[C@@]3(F)[C@@H](O)C[C@]2(C)[C@@]1(O)C(=O)CO` (some centres not stated): the activity remaining in assay [1] was 119%. The same measure, in the same setting: for `O=C(O)c1cc(O)c2c(c1)C(=O)c1cc(O)cc(O)c1C2=O` the value was 99.8%. Regarding `N[C@@H](Cc1cc(I)c(Oc2ccc(O)c(I)c2)c(I)c1)C(=O)O`, the activity remaining in assay [1] is 125%. As to `CC(=O)N[C@@H]1[C@@H](O)[C@H](O)[C@@H](CO)O[C@H]1O`, the activity remaining in assay [1] is 106%. For the molecule `CCOC(=O)[C@H](CCc1ccccc1)N[C@H]1CCc2ccccc2N(CC(=O)O)C1=O`, the activity remaining in assay [1] was 123%. Take `COc1c(C)c2c(c(O)c1C/C=C(\C)CCC(=O)O)C(=O)OC2`: in assay [1], the activity remaining was 98.9%. Consider `CC(=O)O[C@@H]1CC2C(C)(C)[C@H](O)C=C[C@]2(C)C2CC[C@@]3(C)[C@H](c4ccoc4)OC(=O)C4OC43[C@@]21C` (some centres not stated), for which, in assay [1], the activity remaining is 107%. For `CC(=O)Oc1ccc(O)cc1`, the activity remaining in assay [1] was 122%.

`CN1C(CC(=O)c2ccccc2)CCCC1CC(O)c1ccccc1` (configuration not stated): the activity remaining in assay [1] is 108%. Consider `CC(=O)OCC(=O)[C@H]1CCC2C3CC=C4C[C@@H](O)CC[C@]4(C)C3CC[C@@]21C` (some centres not stated), for which the activity remaining in assay [1] was 92.3%. Regarding `CCN(CC)C(=O)N1CCN(C)CC1`, in assay [1], the activity remaining was 118%. For the molecule `C=CCCCCCCCCCCCC(O)CC(O)COC(C)=O` (configuration not stated) (tested in a mixture with another compound), the activity remaining in assay [1] was 81.7%. On the same count and under the same terms, for `Cc1cccc(CN2CCN(C(c3ccccc3)c3ccc(Cl)cc3)CC2)c1` (configuration not stated) the value was 95.5%; for `S=P(N1CC1)(N1CC1)N1CC1`, 89.8%; for `COc1c(O)cc2oc3cc(O)c(CC=C(C)C)c(O)c3c(=O)c2c1CC=C(C)C`, 93%. For the molecule `O=c1c(O)cccc2c([C@H]3Oc4cc(O)cc(O)c4C[C@@H]3O)cc(O)c(O)c12`, in assay [1], the activity remaining is 99.4%. With `CC1(C)CCC[C@@]2(C)C1[C@@H](O)C[C@]1(C)C2CC[C@@H]2[C@@]3(C)CC[C@H](C(C)(C)O)[C@@H]3CC[C@@]21C` (some centres not stated), the activity remaining in assay [1] is 99.1%. In the case of `CC1CCC2(OC1)OC1CC3C4CCC5C[C@@H](O)CCC5(C)C4=CCC3(C)C1[C@@H]2C` (some centres not stated), the activity remaining in assay [1] was 95.7%.

Turning to `CC(=O)/C=C\[C@@H]1[C@@]2(C)CCCC(C)(C)C2CC[C@@]1(C)O` (some centres not stated), in assay [1], the activity remaining was 95.5%. On to `O=C(O)CC(O)(CC(=O)O)C(=O)O`, for which, in assay [1], the activity remaining was 123%.

In the case of `CCC(=O)O[C@]1(C(=O)CCl)[C@@H](C)CC2C3CCC4=CC(=O)C=C[C@]4(C)[C@@]3(F)[C@@H](O)C[C@@]21C` (some centres not stated), the activity remaining in assay [1] was 112%.

With `C[N+]12CCC(CC1)C(OC(=O)C(O)(c1ccccc1)c1ccccc1)C2` (configuration not stated), in assay [1], the activity remaining is 111%. Still for that read-out and setting: for `CCCCCC/C=C\CCCCCCCc1cccc(O)c1C(=O)O` the value was 112%; for `CC1(C)CC2C1CCC1(C)OC1CCC2(C)O` (configuration not stated), 120%; for `CC1=C(/C=C/C(C)=C/C=C/C(C)=C/C=C/C=C(C)/C=C/C=C(C)/C=C/C2=C(C)C(=O)C(O)CC2(C)C)C(C)(C)CC(O)C1=O` (configuration not stated), 109%. Consider `Oc1ccc([C@H]2Oc3cc(O)cc(O)c3C[C@H]2O)cc1`, for which the activity remaining in assay [1] is 113%. As to `CC(=O)O[C@H]1CC[C@@]2(C)C(CC[C@]3(C)C2CC=C2C4CC(C)(C)CC[C@]4(C)CC[C@]23C)C1(C)C` (some centres not stated), the activity remaining in assay [1] is 102%. Regarding `COc1ccc(-c2cc(=O)c3c(O)c(OC)c(O[C@H]4O[C@H](CO[C@@H]5O[C@@H](C)[C@H](O)[C@@H](O)[C@H]5O)[C@@H](O)[C@H](O)[C@H]4O)cc3o2)cc1`, in assay [1], the activity remaining was 109%. Consider `C/C=C1\[C@H]2C=C(C)C[C@]1(N)c1ccc(=O)[nH]c1C2`, for which the activity remaining in assay [1] is 122%. Regarding `C#C[C@]1(OC(C)=O)CCC2C3CCC4=CC(=O)CC[C@@H]4C3CC[C@@]21C` (some centres not stated), the activity remaining in assay [1] is 93%. Consider `CC(=O)OC[C@@]1(O)C[C@@]23CCC4c5ccoc5CC[C@]4(C)C2CC[C@@H]1C3` (some centres not stated), for which the activity remaining in assay [1] was 119%.

Regarding `N[C@@H]1[C@@H](O[C@@H]2O[C@H](C(=O)O)[C@@H](O)[C@H](O)[C@H]2O)[C@@H](O)[C@@H](CO)O[C@@H]1O`, the activity remaining in assay [1] was 100%.

On to `CC1(C)OCC(C2OC(=O)C(O)=C2O)O1` (configuration not stated), for which the activity remaining in assay [1] was 87.7%.

For `Oc1ccc(O)cc1`, in assay [1], the activity remaining was 121%. Besides, in assay [2], the remaining activity – broadly, the signal under treatment as a percentage of the control signal – was 105%. For `CCOC(=O)C(C)(C)Oc1ccc(Cl)cc1`, in that order: 110% and 122%. The corresponding values for `Fc1ccc(C(c2ccc(F)cc2)N2CCN(C/C=C/c3ccccc3)CC2)cc1` are 117% and 103%.

Take `CCN(CC)CCNC(=O)c1cc(Cl)c(N)cc1OC`: in assay [1], the activity remaining was 88.1%. The remaining activity in assay [2] is 101%.
